For 19 molecules, Percent Effect results are on record in ChEMBL document CHEMBL3988442, “University of Dundee, Small-Polar-MMV Screening Library” (2021).

In assay [1] the target is T1, Aspartate--tRNA(Asp/Asn) ligase (Mycobacterium tuberculosis (strain ATCC 25618 / H37Rv)) (UniProt P9WFW3). Further: in the data most compounds retested in dose-response had high values.
T1 sequence (whole entry): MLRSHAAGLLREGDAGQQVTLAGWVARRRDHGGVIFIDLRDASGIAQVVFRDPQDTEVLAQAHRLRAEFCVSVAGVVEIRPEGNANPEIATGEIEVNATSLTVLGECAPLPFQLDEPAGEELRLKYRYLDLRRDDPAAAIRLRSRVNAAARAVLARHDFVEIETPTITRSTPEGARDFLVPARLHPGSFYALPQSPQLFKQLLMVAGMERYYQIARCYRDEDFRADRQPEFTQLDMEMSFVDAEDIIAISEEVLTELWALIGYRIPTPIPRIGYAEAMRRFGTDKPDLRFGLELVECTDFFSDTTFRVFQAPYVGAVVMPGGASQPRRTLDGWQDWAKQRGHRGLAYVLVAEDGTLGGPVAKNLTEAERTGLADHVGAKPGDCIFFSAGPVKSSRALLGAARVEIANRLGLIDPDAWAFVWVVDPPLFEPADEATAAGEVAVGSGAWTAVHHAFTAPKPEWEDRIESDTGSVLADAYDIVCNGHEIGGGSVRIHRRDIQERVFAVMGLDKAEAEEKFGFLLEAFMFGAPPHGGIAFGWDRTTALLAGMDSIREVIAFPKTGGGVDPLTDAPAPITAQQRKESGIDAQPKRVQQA
Kind of assay: Assay for Asp RNA synthetase-1 from Mycobacterium tuberculosis. The format is functional. Conditions: 30 µM. Also on record: scale not given: direction of the effect not stated beside the values.

In assay [2] the target is Shiga toxin 2 (Escherichia coli O157:H7) (UniProt P09385+P09386). Kind of assay: E. coli 0.157:H7 Shiga Toxin SOP - stx2 screening assay. The format is functional. Also on record: scale not given: direction of the effect not stated beside the values. The settings on record: 30 µM.

In the case of `c1cnc(NCc2noc3c2CN(CCN2CCCC2)CC3)nc1`, the Percent Effect in assay [1] was 1.46%; in assay [2], -35.5%.

For `Cc1noc(C(C)N2CCN(CCC(=O)N3CCCCC3)CC2)n1` (stereo not drawn), the Percent Effect is -2.64% in assay [1] and 7.71% in assay [2].

In the case of `Cc1cnn(CCC(=O)N2CCN(c3ncccc3Cl)CC2)c1`, the Percent Effect in assay [1] was -7%; in assay [2], 13.3%.

Turning to `Cc1ccoc1-c1nnc(CNCCn2cccn2)o1`, the values for the Percent Effect in assay [1] and in assay [2] were 0.914% and -39.9%, respectively.

For `Cc1cnc2c(S(=O)(=O)NCC3CCS(=O)(=O)C3)cccc2c1` (stereo not drawn), the Percent Effect in assay [1] was 3.04%; in assay [2], -5.77%.

On to `Cn1ncc(NCc2cc(F)cc(F)c2)c(Cl)c1=O`, for which the Percent Effect in assay [1] was -1.31%; in assay [2] it was -23.1%.

As for `CC(Cn1ccnc1)NC(=O)NCCNC(=O)C(C)C` (stereo not drawn), the Percent Effect worked out at 1.08% in assay [1] and 11.8% in assay [2].

As for `c1ccc(Cn2cc3c(n2)C(CNCc2ccco2)OCC3)nc1` (stereo not drawn), the Percent Effect in assay [1] is 6.18%; in assay [2], -26.1%.

On to `CNC(=O)[C@H]1C[C@H]2OCC[C@H]2N(Cc2cccc3ccccc23)C1`, for which the results for the Percent Effect in assay [1] and in assay [2] were 0.598% and -15.6%, respectively.

For the molecule `O=C1CC(c2ccccc2)c2snc(C(=O)O)c2N1` (stereo not drawn), the values for the Percent Effect in assay [1] and in assay [2] were -6.76% and -1.61%, respectively.

For the molecule `COc1cccc(-c2nccnc2C2CCN(C(C)=O)CC2)c1`, the values for the Percent Effect in assay [1] and in assay [2] were -3.41% and 16.4%, respectively.

`Cc1nc([C@@H]2C[C@@H]3CCN(C(=O)c4ccnnc4)C[C@H]3O2)sc1C`: the Percent Effect in assay [1] was 4.24%; in assay [2], -9.81%.

Consider `CCc1noc(C)c1C(=O)N(C)Cc1ncc(C)c(OC)c1C`, for which the Percent Effect in assay [1] was -1.73%; in assay [2], 16.8%.

Regarding `Cc1oc(C)c(C(=O)NCc2ccccn2)c1C`, the Percent Effect was -4.72% in assay [1] and 26.9% in assay [2].

For the molecule `Cc1oc(C(=O)O)cc1S(=O)(=O)Nc1ccc(Cl)c(F)c1`, the Percent Effect in assay [1] was found to be 1.64%; in assay [2], 16.3%.

Consider `COc1cc(C(=O)NS(=O)(=O)c2cccc(C#N)c2)ccc1C`, for which the values for the Percent Effect in assay [1] and in assay [2] were -2.04% and -1.16%, respectively.

For `CC(=O)N1CCCn2nc(CNS(=O)(=O)c3cc(C)cs3)cc2C1`, the Percent Effect was 1.67% in assay [1] and 5.82% in assay [2].

Take `CCN(C(=O)COC)C(c1cccnc1)c1ccc2c(c1)CCO2` (stereo not drawn): the Percent Effect was 2.07% in assay [1] and -29.4% in assay [2].

On to `CN(Cc1cccc(F)c1)C(=O)CN1CCCC1CCc1ccccc1` (stereo not drawn), for which the Percent Effect in assay [1] was -1.52%; in assay [2] it was -33.4%.
